Source: paper PMC7862700, “An all-to-all approach to the identification of sequence-specific readers for epigenetic DNA modifications on cytosine”

Tests used:
Assay in all cases: DAPPL (digital affinity profiling via proximity ligation, sequencing); 10 mM Tris-HCl pH 7.5, 50 mM NaCl, 1 mM DTT, 4% glycerol, room temperature, 30 min; GST-TFs on glutathione beads, 16-mer random dsDNA library, 0.1% formaldehyde crosslink after washing; high values mean tight binding
FLI1 = target: T1, FLI1 (Homo sapiens, UniProt Q01543 1-452); details: protein: recombinant; tags: N-terminal GST; dsDNA, one strand shown
T1 sequence: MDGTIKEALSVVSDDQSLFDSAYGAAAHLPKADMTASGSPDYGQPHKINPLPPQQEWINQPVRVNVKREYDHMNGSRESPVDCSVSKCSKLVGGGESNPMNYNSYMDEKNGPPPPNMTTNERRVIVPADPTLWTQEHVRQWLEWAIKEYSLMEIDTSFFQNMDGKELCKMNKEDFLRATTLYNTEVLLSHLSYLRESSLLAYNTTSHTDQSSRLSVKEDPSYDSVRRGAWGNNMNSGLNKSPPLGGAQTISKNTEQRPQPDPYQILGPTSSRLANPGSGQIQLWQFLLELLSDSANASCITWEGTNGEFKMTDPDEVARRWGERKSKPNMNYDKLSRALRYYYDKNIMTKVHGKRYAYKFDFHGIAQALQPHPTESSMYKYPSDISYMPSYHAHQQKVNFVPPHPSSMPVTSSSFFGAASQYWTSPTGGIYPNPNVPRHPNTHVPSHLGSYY
In short: (§1)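 The binding signal reported is, for every hexamer, its read frequency for a factor over its read frequency for the tag-only sample. Reads came from pools of yeast-expressed, GST-fused human transcription factors on glutathione beads, barcoded with DNA and mixed with that sample, which were incubated with 200 nmole of a random double-stranded 16-mer DNA library in Tris/NaCl/DTT/glycerol buffer at room temperature for 30 min. After washing, the pools were crosslinked with 0.1% formaldehyde, proximity-ligated with BsaI/T4 ligase for 1 h at 37 °C, PCR-amplified and sequenced on an Illumina NextSeq500.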

ELK1 = target: T2, ELK1 (Homo sapiens, UniProt P19419 1-428); details: protein: recombinant; tags: N-terminal GST; dsDNA, one strand shown
T2 sequence: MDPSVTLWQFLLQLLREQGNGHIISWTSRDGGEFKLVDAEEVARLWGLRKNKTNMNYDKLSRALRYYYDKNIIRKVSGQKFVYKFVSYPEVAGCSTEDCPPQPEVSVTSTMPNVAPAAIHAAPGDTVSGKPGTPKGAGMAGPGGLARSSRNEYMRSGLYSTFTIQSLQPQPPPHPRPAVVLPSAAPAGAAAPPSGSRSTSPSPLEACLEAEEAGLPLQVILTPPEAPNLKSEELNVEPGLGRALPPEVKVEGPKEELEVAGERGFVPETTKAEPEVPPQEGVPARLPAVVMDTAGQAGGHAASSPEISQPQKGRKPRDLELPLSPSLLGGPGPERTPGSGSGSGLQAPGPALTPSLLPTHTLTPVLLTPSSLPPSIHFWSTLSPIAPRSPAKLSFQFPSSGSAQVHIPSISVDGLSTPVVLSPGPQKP
In short: as §1

GABPA = target: T3, GABPA (Homo sapiens, UniProt Q06546 1-454); details: protein: recombinant; tags: N-terminal GST; dsDNA, one strand shown
T3 sequence: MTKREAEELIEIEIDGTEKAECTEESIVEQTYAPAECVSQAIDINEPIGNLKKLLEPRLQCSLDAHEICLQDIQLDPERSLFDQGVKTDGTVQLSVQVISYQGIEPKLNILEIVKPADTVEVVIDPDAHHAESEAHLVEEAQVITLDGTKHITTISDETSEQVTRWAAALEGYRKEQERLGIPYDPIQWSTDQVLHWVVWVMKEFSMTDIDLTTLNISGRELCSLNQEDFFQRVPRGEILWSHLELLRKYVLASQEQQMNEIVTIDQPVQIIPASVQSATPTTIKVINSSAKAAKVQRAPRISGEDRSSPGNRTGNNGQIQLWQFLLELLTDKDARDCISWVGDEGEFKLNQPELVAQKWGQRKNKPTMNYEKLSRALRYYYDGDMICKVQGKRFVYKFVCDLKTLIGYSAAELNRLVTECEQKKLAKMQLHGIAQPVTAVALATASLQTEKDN
In short: as §1

ERG = target: T4, ERG (Homo sapiens, UniProt P11308 1-479); details: protein: recombinant; tags: N-terminal GST; dsDNA, one strand shown
T4 sequence: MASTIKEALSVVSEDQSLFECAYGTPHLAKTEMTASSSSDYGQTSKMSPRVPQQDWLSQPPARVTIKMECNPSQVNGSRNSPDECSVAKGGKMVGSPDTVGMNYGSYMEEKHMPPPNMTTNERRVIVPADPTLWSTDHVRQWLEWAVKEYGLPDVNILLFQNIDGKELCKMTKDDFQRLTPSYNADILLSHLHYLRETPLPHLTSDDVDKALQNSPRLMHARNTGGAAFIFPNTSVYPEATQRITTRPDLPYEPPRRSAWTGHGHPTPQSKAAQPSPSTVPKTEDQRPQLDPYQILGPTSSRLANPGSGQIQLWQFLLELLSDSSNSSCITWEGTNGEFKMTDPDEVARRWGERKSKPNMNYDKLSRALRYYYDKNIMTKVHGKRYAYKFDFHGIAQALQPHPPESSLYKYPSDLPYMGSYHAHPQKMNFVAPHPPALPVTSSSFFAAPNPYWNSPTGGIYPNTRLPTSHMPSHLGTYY
In short: as §1

ELF1 = ELF1 (Homo sapiens, UniProt P32519 1-619); details: protein: recombinant; tags: N-terminal GST; dsDNA, one strand shown
Chain of ELF1 (P32519 whole entry): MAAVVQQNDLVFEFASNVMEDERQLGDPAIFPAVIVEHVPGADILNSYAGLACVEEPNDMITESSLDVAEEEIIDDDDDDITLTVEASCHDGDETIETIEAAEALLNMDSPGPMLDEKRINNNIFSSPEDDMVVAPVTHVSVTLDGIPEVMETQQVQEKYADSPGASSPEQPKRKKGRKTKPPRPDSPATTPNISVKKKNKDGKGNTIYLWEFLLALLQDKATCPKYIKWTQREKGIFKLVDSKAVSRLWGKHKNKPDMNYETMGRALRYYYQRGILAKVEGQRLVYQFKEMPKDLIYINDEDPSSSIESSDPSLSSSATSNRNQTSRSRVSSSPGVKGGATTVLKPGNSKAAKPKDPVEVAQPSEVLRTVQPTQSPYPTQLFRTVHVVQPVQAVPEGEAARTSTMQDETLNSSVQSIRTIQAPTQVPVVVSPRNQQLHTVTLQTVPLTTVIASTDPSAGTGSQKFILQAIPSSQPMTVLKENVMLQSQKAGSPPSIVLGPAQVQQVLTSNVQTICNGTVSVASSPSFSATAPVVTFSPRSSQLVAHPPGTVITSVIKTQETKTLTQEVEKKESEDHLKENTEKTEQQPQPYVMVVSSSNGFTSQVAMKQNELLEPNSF
In short: as §1

EHF = target: T5, EHF (Homo sapiens, UniProt Q9NZC4 1-300); details: protein: recombinant; tags: N-terminal GST; dsDNA, one strand shown
T5 sequence: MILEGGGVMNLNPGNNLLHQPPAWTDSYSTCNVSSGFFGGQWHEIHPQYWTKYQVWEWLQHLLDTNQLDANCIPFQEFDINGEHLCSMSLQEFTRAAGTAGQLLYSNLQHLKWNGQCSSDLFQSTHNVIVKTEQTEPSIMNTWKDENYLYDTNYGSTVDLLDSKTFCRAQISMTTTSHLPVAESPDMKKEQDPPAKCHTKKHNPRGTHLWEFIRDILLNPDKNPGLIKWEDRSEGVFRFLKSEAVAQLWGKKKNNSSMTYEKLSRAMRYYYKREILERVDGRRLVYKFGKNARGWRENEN
In short: as §1

SPI1 = SPI1 (Homo sapiens, UniProt P17947 1-270); details: protein: recombinant; tags: N-terminal GST; dsDNA, one strand shown
In short: as §1

SPIB = SPIB (Homo sapiens, UniProt Q01892 1-262); details: protein: recombinant; tags: N-terminal GST; dsDNA, one strand shown
Chain of SPIB (Q01892 whole entry): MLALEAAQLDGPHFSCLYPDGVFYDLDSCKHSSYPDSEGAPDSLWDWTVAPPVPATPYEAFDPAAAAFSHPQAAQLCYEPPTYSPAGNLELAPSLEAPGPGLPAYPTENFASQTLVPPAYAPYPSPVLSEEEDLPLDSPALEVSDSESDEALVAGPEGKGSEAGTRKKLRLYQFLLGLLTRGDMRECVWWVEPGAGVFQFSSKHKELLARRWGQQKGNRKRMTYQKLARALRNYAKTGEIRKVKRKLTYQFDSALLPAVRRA
In short: as §1

ELK3 = target: T6, ELK3 (Homo sapiens, UniProt P41970 1-407); details: protein: recombinant; tags: N-terminal GST; dsDNA, one strand shown
T6 sequence: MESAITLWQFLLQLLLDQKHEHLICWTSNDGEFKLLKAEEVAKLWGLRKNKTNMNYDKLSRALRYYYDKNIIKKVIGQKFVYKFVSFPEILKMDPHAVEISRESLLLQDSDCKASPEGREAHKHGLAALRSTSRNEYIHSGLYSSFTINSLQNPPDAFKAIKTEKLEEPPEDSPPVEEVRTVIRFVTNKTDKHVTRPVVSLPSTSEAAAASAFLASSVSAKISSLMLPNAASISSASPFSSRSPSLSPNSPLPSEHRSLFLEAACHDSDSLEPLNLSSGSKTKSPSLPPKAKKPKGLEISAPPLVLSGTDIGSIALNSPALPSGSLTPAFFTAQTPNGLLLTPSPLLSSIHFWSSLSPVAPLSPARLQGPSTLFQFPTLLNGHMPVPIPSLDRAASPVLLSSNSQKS
In short: as §1

FEV = target: T7, FEV (Homo sapiens, UniProt Q99581 1-238); details: protein: recombinant; tags: N-terminal GST; dsDNA, one strand shown
T7 sequence: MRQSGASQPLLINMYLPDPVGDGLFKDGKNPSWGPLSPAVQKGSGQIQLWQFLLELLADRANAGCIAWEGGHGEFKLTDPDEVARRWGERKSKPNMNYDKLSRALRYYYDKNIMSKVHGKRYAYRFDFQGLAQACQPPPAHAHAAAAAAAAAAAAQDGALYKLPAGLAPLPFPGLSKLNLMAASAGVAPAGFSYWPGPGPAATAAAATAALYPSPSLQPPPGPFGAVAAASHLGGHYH
In short: as §1

ETV5 = ETV5 (Homo sapiens, UniProt P41161 1-510); details: protein: recombinant; tags: N-terminal GST; dsDNA, one strand shown
Chain of ETV5 (P41161 whole entry): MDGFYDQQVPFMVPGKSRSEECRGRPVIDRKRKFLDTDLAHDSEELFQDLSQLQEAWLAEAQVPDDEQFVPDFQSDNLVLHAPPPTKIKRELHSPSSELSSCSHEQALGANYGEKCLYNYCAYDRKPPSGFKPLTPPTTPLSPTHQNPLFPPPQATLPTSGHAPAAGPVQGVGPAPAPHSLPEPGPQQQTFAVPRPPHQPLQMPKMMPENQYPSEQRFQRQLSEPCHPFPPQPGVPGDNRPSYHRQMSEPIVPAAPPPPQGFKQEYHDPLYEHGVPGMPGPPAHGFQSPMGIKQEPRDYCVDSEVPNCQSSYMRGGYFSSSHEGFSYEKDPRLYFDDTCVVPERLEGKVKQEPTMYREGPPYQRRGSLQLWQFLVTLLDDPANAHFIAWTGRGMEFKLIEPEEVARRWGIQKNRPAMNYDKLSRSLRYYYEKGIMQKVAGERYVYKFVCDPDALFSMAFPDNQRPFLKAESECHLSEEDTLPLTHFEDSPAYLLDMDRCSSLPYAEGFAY
In short: as §1

HSF1 = HSF1 (Homo sapiens, UniProt Q00613 1-529); details: protein: recombinant; tags: N-terminal GST; chain copies: 3; dsDNA, one strand shown
Chain of HSF1 (Q00613 whole entry): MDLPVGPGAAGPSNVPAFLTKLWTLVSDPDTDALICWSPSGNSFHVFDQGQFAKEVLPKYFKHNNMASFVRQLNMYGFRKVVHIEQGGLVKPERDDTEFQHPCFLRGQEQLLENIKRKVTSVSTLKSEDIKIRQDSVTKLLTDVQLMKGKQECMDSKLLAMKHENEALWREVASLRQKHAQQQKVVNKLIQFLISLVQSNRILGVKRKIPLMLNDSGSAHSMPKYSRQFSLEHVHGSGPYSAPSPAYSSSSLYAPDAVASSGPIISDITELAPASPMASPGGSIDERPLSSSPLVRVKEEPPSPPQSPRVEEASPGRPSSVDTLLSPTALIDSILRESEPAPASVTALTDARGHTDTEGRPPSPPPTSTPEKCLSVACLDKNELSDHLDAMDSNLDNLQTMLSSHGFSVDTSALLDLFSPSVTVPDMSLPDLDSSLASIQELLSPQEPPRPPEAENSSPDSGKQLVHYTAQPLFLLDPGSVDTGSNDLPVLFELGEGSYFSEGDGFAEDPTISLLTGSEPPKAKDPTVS
In short: as §1

SPIC = target: T8, SPIC (Homo sapiens, UniProt Q8N5J4 1-248); details: protein: recombinant; tags: N-terminal GST; dsDNA, one strand shown
T8 sequence: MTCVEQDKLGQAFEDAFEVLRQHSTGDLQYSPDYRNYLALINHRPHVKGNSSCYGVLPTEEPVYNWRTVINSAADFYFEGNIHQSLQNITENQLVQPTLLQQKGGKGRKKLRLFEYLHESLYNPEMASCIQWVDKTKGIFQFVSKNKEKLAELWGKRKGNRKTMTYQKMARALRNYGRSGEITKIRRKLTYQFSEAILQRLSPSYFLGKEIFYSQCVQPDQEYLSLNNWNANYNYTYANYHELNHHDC
In short: as §1

ELF4 = ELF4 (Homo sapiens, UniProt Q99607 1-663); details: protein: recombinant; tags: N-terminal GST; dsDNA, one strand shown
Chain of ELF4 (Q99607 whole entry): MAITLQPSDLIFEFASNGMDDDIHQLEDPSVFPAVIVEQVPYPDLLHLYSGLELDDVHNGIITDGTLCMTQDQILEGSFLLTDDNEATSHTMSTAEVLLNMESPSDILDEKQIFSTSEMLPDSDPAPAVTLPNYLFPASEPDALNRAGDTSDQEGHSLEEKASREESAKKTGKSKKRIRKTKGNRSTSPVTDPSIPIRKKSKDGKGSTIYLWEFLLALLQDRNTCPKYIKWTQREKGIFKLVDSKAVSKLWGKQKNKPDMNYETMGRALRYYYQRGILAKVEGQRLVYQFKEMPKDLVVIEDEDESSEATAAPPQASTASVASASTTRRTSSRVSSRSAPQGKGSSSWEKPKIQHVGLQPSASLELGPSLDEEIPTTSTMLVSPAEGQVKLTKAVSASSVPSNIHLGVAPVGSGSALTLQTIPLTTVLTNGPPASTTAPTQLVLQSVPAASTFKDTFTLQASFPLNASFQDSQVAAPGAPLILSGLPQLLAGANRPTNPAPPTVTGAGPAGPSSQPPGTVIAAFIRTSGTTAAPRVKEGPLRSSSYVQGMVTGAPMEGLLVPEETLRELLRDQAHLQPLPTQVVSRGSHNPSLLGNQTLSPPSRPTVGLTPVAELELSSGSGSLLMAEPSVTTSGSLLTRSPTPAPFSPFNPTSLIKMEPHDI
In short: as §1

ELK4 = target: T9, ELK4 (Homo sapiens, UniProt P28324-2 1-405); details: protein: recombinant; tags: N-terminal GST; dsDNA, one strand shown
T9 sequence: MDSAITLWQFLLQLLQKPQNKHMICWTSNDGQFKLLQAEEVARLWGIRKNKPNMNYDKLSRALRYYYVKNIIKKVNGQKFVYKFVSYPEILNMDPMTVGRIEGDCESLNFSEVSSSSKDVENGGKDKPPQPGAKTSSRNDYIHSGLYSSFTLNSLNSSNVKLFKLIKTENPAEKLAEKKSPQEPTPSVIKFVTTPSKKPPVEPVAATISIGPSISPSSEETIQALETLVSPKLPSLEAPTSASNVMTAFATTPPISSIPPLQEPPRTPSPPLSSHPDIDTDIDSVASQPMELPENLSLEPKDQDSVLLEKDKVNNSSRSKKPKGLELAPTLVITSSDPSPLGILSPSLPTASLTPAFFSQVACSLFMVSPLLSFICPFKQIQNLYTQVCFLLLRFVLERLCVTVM
In short: as §1

ETV2 = target: T10, ETV2 (Homo sapiens, UniProt O00321 1-342); details: protein: recombinant; tags: N-terminal GST; dsDNA, one strand shown
T10 sequence: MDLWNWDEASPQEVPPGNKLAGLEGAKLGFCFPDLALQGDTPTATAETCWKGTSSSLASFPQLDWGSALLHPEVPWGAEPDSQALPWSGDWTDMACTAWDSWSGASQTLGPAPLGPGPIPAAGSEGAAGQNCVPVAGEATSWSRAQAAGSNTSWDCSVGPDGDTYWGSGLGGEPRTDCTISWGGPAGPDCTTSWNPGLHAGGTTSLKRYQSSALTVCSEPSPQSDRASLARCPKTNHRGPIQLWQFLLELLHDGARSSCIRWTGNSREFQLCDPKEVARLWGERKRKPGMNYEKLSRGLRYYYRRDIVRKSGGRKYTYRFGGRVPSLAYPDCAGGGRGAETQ
In short: as §1

ELF3 = target: T11, ELF3 (Homo sapiens, UniProt P78545 1-371); details: protein: recombinant; tags: N-terminal GST; dsDNA, one strand shown
T11 sequence: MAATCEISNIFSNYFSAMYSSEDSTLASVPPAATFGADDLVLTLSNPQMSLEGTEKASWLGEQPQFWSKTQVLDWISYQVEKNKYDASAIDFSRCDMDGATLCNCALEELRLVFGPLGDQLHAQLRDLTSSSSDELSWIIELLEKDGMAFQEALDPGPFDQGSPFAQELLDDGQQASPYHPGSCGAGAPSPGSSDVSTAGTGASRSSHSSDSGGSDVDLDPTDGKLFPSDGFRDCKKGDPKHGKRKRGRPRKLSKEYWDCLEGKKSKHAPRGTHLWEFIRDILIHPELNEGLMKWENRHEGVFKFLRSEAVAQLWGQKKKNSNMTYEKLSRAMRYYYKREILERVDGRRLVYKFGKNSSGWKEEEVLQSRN
In short: as §1

ETV1 = ETV1 (Homo sapiens, UniProt P50549 1-477); details: protein: recombinant; tags: N-terminal GST; dsDNA, one strand shown
Chain of ETV1 (P50549 whole entry): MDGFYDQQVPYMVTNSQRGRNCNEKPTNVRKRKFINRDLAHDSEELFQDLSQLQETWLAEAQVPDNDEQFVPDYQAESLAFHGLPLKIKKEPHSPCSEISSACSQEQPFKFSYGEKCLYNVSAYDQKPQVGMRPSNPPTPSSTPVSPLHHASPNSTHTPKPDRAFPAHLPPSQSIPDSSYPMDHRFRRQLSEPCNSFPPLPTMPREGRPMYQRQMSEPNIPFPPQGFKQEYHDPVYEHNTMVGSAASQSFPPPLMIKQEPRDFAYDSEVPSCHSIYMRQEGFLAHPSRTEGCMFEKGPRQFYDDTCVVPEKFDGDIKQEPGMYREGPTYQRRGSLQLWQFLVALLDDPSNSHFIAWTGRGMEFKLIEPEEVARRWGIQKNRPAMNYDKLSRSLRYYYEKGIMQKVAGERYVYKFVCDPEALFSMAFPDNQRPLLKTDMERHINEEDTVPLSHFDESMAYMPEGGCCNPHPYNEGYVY
In short: as §1

CCACTC
binding signal (FLI1): 1.23 fold enrichment (6-mer frequency, TF over GST control) | binding signal (ELK1): 1.32 fold enrichment (6-mer frequency, TF over GST control) | binding signal (GABPA): 1.29 fold enrichment (6-mer frequency, TF over GST control) | binding signal (ERG): 1.19 fold enrichment (6-mer frequency, TF over GST control) | binding signal (ELF1): 1.28 fold enrichment (6-mer frequency, TF over GST control) | binding signal (EHF): 1.16 fold enrichment (6-mer frequency, TF over GST control) | binding signal (SPI1): 1.09 fold enrichment (6-mer frequency, TF over GST control) | binding signal (SPIB): 1.16 fold enrichment (6-mer frequency, TF over GST control) | binding signal (ELK3): 1.3 fold enrichment (6-mer frequency, TF over GST control) | binding signal (FEV): 1.27 fold enrichment (6-mer frequency, TF over GST control) | binding signal (ETV5): 1.23 fold enrichment (6-mer frequency, TF over GST control) | binding signal (HSF1): 1.05 fold enrichment (6-mer frequency, TF over GST control) | binding signal (SPIC): 1.27 fold enrichment (6-mer frequency, TF over GST control) | binding signal (ELF4): 1.29 fold enrichment (6-mer frequency, TF over GST control) | binding signal (ELK4): 1.49 fold enrichment (6-mer frequency, TF over GST control) | binding signal (ETV2): 1.18 fold enrichment (6-mer frequency, TF over GST control) | binding signal (ELF3): 1.14 fold enrichment (6-mer frequency, TF over GST control) | binding signal (ETV1): 1.17 fold enrichment (6-mer frequency, TF over GST control)
